The values below come from ChEMBL document CHEMBL5606458, “ASAP - ZIKV NS2B-NS3 protease fluorescence single point” (2024).

The target of the experiment is Nonstructural protein 3 (Zika virus) (UniProt A0A024AXB9).
Setting [1] is: PRVABC59, Concentration 15.0 uM, Number of replicates 1.0.
Where [2] appears, read: PRVABC59, Concentration 50.0 uM, Number of replicates 1.0.

Molecules are shown by their SMILES. Screen size: about 2,700 compounds; about 160 (5.9%) showed an effect of 50% or more. What follows is part of a selection rich in strong results, with near analogues and random picks from the rest.

Sequence of Nonstructural protein 3 (Zika virus) (A0A024AXB9 as listed by the source): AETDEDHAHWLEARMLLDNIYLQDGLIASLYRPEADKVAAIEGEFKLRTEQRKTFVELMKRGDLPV

In the case of `Cc1cc(CO)c2cccc(Nc3cc(C)on3)c2n1`, the inhibition (PRVABC59, Concentration 49.95 uM, Number of replicates 2.0, Standard deviation 0.1664787029188791 %) was -8.71%.

Consider `CN(C(=O)c1cc(Cl)ccc1NS(=O)(=O)c1ccc(Oc2ccccc2Cl)cc1)[C@H]1CS(=O)(=O)C[C@@H]1O`, for which the inhibition under setting [1] was 1.21%.

`Cc1cc(CO)c2cccc(C[C@H](NC(=O)c3cc(C(=O)O)[nH]n3)C(=O)O)c2n1`: the inhibition amounted to 1.37% (PRVABC59, Concentration 49.95 uM, Number of replicates 2.0, Standard deviation 1.6911148062176817 %) and 8.92% (PRVABC59, Concentration 99.9 uM, Number of replicates 2.0, Standard deviation 1.9620942703325182 %).

For `O=Cc1ccc(N2CCC(C(=O)Nc3ccc(C(F)(F)F)cc3[N+](=O)[O-])CC2)cc1`, the inhibition under setting [2] worked out at 22.3%.

On to `O=C(c1cc(Cl)ccc1NS(=O)(=O)c1ccc(Oc2ccccc2Cl)cc1)N1CCC(c2nc3ccccc3[nH]2)CC1`, for which the inhibition under setting [1] worked out at 20.5%.

In the case of `Cc1cc(CO)c2cccc(Cc3ccccc3C(=O)Nc3cccc(C(N)=O)c3)c2n1`, the inhibition (PRVABC59, Concentration 49.95 uM, Number of replicates 2.0, Standard deviation 0.5610502494199251 %) was -2.71% and the inhibition (PRVABC59, Concentration 99.9 uM, Number of replicates 2.0, Standard deviation 0.1363299663609753 %) was found to be 0.693%.

For the compound `Cc1cc(CO)c2cccc(Cc3cccc(C(=O)NCC(N)=O)c3)c2n1`, the inhibition by setting is: (PRVABC59, Concentration 49.95 uM, Number of replicates 2.0, Standard deviation 1.0591786257609663 %) -5.74%; (PRVABC59, Concentration 99.9 uM, Number of replicates 2.0, Standard deviation 0.9490662751035868 %) -1.72%.

Regarding `Cc1cc(CO)c2cccc(CC(=O)Nc3nonc3C(N)=O)c2n1`, the inhibition amounted to 82% (PRVABC59, Concentration 49.95 uM, Number of replicates 2.0, Standard deviation 0.05598719921229546 %) and 86.1% (PRVABC59, Concentration 99.9 uM, Number of replicates 2.0, Standard deviation 1.0790078750483718 %).

For `Cc1cc(CO)c2cccc(CC(=O)Nc3ccc(C(=O)O)o3)c2n1`, the inhibition runs as follows: (PRVABC59, Concentration 49.95 uM, Number of replicates 2.0, Standard deviation 1.3790313962849292 %) 42.9%; (PRVABC59, Concentration 99.9 uM, Number of replicates 2.0, Standard deviation 0.49288480262410383 %) 40.6%.

Regarding `Cc1cc(CO)c2cccc(Nc3nonc3C(N)=O)c2n1`, the inhibition was found to be 4.15% (PRVABC59, Concentration 49.95 uM, Number of replicates 2.0, Standard deviation 1.4175935710362748 %) and 4.07% (PRVABC59, Concentration 99.9 uM, Number of replicates 2.0, Standard deviation 2.0633301575187155 %).

Regarding `Cc1cc(CO)c2cccc(CC(=O)N[C@@H](CCC(N)=O)C(=O)O)c2n1`, the inhibition runs as follows: (PRVABC59, Concentration 49.95 uM, Number of replicates 2.0, Standard deviation 0.13741625923449508 %) 69.6%; (PRVABC59, Concentration 99.9 uM, Number of replicates 2.0, Standard deviation 0.11197439842459092 %) 81.6%.

As for `Cc1cc(CO)c2cccc(Cc3cccc(C(=O)Nc4nonc4C(N)=O)c3)c2n1`, the inhibition was 20.1% (PRVABC59, Concentration 49.95 uM, Number of replicates 2.0, Standard deviation 1.609742570683987 %) and 55.3% (PRVABC59, Concentration 99.9 uM, Number of replicates 2.0, Standard deviation 0.8074931564941592 %).

On to `Cc1cc(CO)c2cccc(Cc3cccc(C(=O)Nc4cccc(C(N)=O)c4)c3)c2n1`, for which the inhibition was -3.36% (PRVABC59, Concentration 49.95 uM, Number of replicates 2.0, Standard deviation 0.1992514179713741 %) and -0.56% (PRVABC59, Concentration 99.9 uM, Number of replicates 2.0, Standard deviation 0.4299637092619174 %).

As to `Cc1cc(CO)c2cccc(Cc3ccccc3C(=O)Nc3nonc3C(N)=O)c2n1`, the inhibition runs as follows: (PRVABC59, Concentration 49.95 uM, Number of replicates 2.0, Standard deviation 0.12584307180819165 %) -4.45%; (PRVABC59, Concentration 99.9 uM, Number of replicates 2.0, Standard deviation 0.39850300453014226 %) -1.53%.

On to `Cc1cc(CO)c2cccc(Cc3cccc(C(=O)N[C@@H](CCC(N)=O)C(=O)O)c3)c2n1`, for which the inhibition (PRVABC59, Concentration 49.95 uM, Number of replicates 2.0, Standard deviation 1.9977585963676485 %) amounted to 14.4% and the inhibition (PRVABC59, Concentration 99.9 uM, Number of replicates 2.0, Standard deviation 0.9280938346971718 %) turned out to be 36%.

For `Cc1cc(CO)c2cccc(Cc3ccccc3C(=O)N[C@@H](CCC(N)=O)C(=O)O)c2n1`, the inhibition by setting is: (PRVABC59, Concentration 49.95 uM, Number of replicates 2.0, Standard deviation 1.0696657731948411 %) -4.71%; (PRVABC59, Concentration 99.9 uM, Number of replicates 2.0, Standard deviation 0.7655451252044032 %) 0.649%.

Take `Cc1cc(CO)c2cccc(CC(=O)Nc3cccc(C(N)=O)c3)c2n1`: the inhibition runs as follows: (PRVABC59, Concentration 49.95 uM, Number of replicates 2.0, Standard deviation 0.035627236808440856 %) 58.9%; (PRVABC59, Concentration 99.9 uM, Number of replicates 2.0, Standard deviation 0.025447255606513557 %) 72.8%.

`O=C(Nc1nc2[nH]cnc2c(=O)[nH]1)c1cc(Cl)ccc1NS(=O)(=O)c1ccc(Oc2ccccc2Cl)cc1`: the inhibition under setting [1] was 21.9%.

`CN(C)Cc1ccc(NCc2ccc(N3CCN(C)CC3)cc2)nc1`: the inhibition is, setting by setting: (PRVABC59, Concentration 49.5 uM, Number of replicates 2.0, Standard deviation 0.4640657991367188 %) -2.39%; (PRVABC59, Concentration 99.01 uM, Number of replicates 2.0, Standard deviation 0.7284754441158133 %) -1.05%; (PRVABC59, Concentration 198.0 uM, Number of replicates 2.0, Standard deviation 0.8166119221974307 %) 1.21%.

`O=Cc1ccc(N2CCC(C(=O)Nc3c(Cl)cccc3[N+](=O)[O-])CC2)cc1`: under setting [2], the inhibition came out at 21.7%.

For `CN1CCN(c2ccc(CNS(=O)(=O)c3ccc(C(N)=O)cc3)cc2)CC1`, the inhibition by setting is: (PRVABC59, Concentration 49.5 uM, Number of replicates 2.0, Standard deviation 3.1298940912505486 %) -2.93%; (PRVABC59, Concentration 99.01 uM, Number of replicates 2.0, Standard deviation 2.0491409994990377 %) -9.18%.

As to `CC(C)N(Cc1cnn(C)c1)C(=O)c1cc(Cl)ccc1NS(=O)(=O)c1ccc(Oc2ccccc2Cl)cc1`, the inhibition under setting [1] came out at 21.9%.

Consider `CN(C(=O)c1cc(Cl)ccc1NS(=O)(=O)c1ccc(Oc2ccccc2Cl)cc1)[C@H]1CCN(Cc2ccccc2)C1`, for which the inhibition under setting [1] is 18.4%.

A word on the inhibition: it is the relative decrease from the control value, in per cent.
